Experimental data: PubChem BioAssay AID763 (NMMLSC, 2007)
The source made the active and inactive calls. No rule for the calls is given here.

The molecules below were run against fMet-Leu-Phe receptor (Homo sapiens) (UniProt P21462) (assay: human FPR1 ligand displacement single-point test – cell-based, single concentration, selectivity assay for FPRL1 ligand SAR project, SAR follow-up (AID 763)). Conditions: FPR1-expressing cells, fluorescent ligand binding inhibition, hits give high values; at 5.4 µM unless noted.
Sequence of fMet-Leu-Phe receptor (Homo sapiens) (P21462 whole entry, looked up): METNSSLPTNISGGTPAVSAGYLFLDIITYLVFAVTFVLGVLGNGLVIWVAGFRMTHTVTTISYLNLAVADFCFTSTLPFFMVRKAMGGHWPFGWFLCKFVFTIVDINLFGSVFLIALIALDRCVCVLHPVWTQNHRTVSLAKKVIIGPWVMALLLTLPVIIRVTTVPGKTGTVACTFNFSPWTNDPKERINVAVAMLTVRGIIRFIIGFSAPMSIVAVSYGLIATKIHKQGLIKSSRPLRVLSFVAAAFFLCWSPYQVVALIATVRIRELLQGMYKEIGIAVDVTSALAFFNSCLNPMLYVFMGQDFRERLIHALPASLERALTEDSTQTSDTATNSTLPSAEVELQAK

inhibition, inactive:
CCOC(=O)N1CCN(c2nc(-c3ccccc3)c3ccccc3n2)CC1 3.6% [at 6.1 µM]
CCC(=O)Nc1cccc(-c2nc3ncccn3c2C)c1 5.6% [at 7.9 µM]
COc1ccc(-c2cc(C(F)(F)F)nc(N3CCN(C)CC3)n2)cc1 2.1% [at 6.3 µM]
COc1ccc(-c2cc(C(F)(F)F)nc(N3CCN(c4ccc(F)cc4)CC3)n2)cc1OC -1.4% [at 4.8 µM]
COc1ccc(-c2cn3cccnc3n2)cc1NC(=O)c1cccc(OC)c1OC -0.2% [at 5.5 µM]
C/C=C\C(=O)Nc1cc(-c2cn3cccnc3n2)ccc1OC 4% [at 7.2 µM]
COc1ccccc1-c1cc(C(F)(F)F)nc(N2CCN(c3ccccc3OC)CC2)n1 -2.2% [at 5 µM]
COc1ccc(-c2cn3cccnc3n2)cc1NC(=O)c1ccc(OC)c(OC)c1 -5.3% [at 5.5 µM]
COc1ccc(-c2cn3cccnc3n2)cc1NC(=O)c1cc(C)cc(C)c1 -0.5% [at 6 µM]
COc1cccc(-c2cc(C(F)(F)F)nc(N3CCN(c4ccccc4)CC3)n2)c1 -7.4%
CC(C)(C)OC(=O)N1CCN(c2nc(-c3ccccc3)c3ccccc3n2)CC1 -1.7% [at 5.7 µM]
COc1ccc(-c2cn3cccnc3n2)cc1NC(=O)c1ccccc1 -4.9% [at 6.5 µM]
COc1ccc(-c2cn3cccnc3n2)cc1NC(=O)c1ccc(C(F)(F)F)cc1 3.7%
COc1cccc(-c2cc(C(F)(F)F)nc(N3CCN(c4ccc(F)cc4)CC3)n2)c1 1.7% [at 5.1 µM]
CC(C)(C)OC(=O)N1CCN(c2nc(-c3ccccc3)c3cc([N+](=O)[O-])ccc3n2)CC1 -8.4% [at 5.1 µM]
CCC(=O)Nc1cccc(-c2cn3cccnc3n2)c1 -0.2% [at 8.3 µM]
COc1ccc(-c2cn3cccnc3n2)cc1NC(=O)C(C)C -8.8% [at 7.2 µM]
COc1ccc(-c2nc(N3CCN(C)CC3)[nH]c(=O)c2C#N)cc1 -1.7% [at 6.8 µM]
FC(F)(F)c1cc(-c2ccccc2)nc(N2CCN(Cc3ccccc3)CC2)n1 -9.1% [at 5.6 µM]
O=C(c1ccc(Cl)cc1)N1CCN(c2nc(-c3ccccc3)c3ccccc3n2)CC1 -1.9% [at 5.2 µM]
COc1ccc(-c2cn3cccnc3n2)cc1NC(=O)C(C)(C)C 1.9% [at 6.9 µM]
COc1ccc(-c2cn3cccnc3n2)cc1NC(=O)c1cccc(F)c1 -0.9% [at 6.1 µM]
COc1ccccc1-c1cc(C(F)(F)F)nc(N2CCN(Cc3ccccc3)CC2)n1 1.1% [at 5.2 µM]
Cc1ccc(-c2cc(C(F)F)nc(N3CCN(Cc4ccccc4)CC3)n2)cc1 -7.2% [at 5.6 µM]
COc1ccc(C2CC(=O)c3cnc(N4CCN(Cc5ccc6c(c5)OCO6)CC4)nc3C2)cc1OC (stereo not drawn) -0.9% [at 4.4 µM]
FC(F)(F)c1cc(-c2cccs2)nc(N2CCN(Cc3ccccc3)CC2)n1 0.4% [at 5.5 µM]
O=C(O)CC1(CC(=O)N2CCN(c3nc(-c4ccccc4Cl)c4cc(Br)ccc4n3)CC2)CCCC1 -1.2% [at 3.9 µM]
Clc1cccc(-c2nc(N3CCN(c4ccccn4)CC3)nc3c2COc2ccccc2-3)c1 1.7% [at 4.9 µM]
COc1ccc(-c2cn3cccnc3n2)cc1NC(=O)C(C)Oc1ccccc1 (stereo not drawn) 3.7% [at 5.7 µM]
CCOc1cc(C(=O)Nc2cc(-c3cn4cccnc4n3)ccc2OC)cc(OCC)c1OCC 0% [at 4.7 µM]
COc1ccc(-c2cn3cccnc3n2)cc1NC(=O)c1ccc(Cl)cc1 -0.5% [at 5.9 µM]
O=C1CC(c2ccco2)Cc2nc(N3CCN(Cc4ccccc4)CC3)ncc21 (stereo not drawn) 5.5% [at 5.7 µM]
COc1ccc(-c2cn3cccnc3n2)cc1NC(=O)c1ccc(C(C)(C)C)cc1 5.7% [at 5.6 µM]
